Molecules are shown by their SMILES. Values joined by “and” are separate entries in the source; they are usually repeats but may differ in a detail not shown here. Identical values can stand only once. Some compounds were tested as several samples or in several runs, with calls that do not always agree. Active and inactive are the calls of the source. Rule for the calls: active = hit-call score of the fitted dose curve at least 0.9, where 1 is the maximum; inactive = score below 0.9.

Read-out in the assay: Matrix Metallopeptidase 1 (MMP1), MMP1 (gene 4312)
Put plainly: BSK_BE3C_MMP1: BioMAP Diversity Plus: BE3C Assay for Matrix Metallopeptidase 1 (MMP1) Biomarker Activity (AID 2283024). As to conditions: primary human bronchial epithelial cells; actives raise or lower the signal. On the procedure:
BSK_BE3C is a cell-based, multiplexed-readout assay that uses bronchial epithelial cell, a human lung primary cell, with measurements taken at 24 hours after chemical dosing in a 96-well plate.BSK_BE3C_MMP1 is an assay component measured in the BSK_BE3C assay. It measures MMP-1 antibody related to regulation of gene expression using ELISA technology.Data from the assay component BSK_BE3C_MMP1 was analyzed into 1 assay endpoint. This assay endpoint, BSK_BE3C_MMP1, was analyzed with bidirectional fitting relative to DMSO as the negative control and baseline of activity. Using a type of binding reporter, gain or loss-of-signal activity can be used to understand changes in the signaling as they relate to the gene MMP1. Furthermore, this assay endpoint can be referred to as a primary readout, because this assay has produced multiple assay endpoints where this one serves a signaling function. To generalize the intended target to other relatable targets, this assay endpoint is annotated to the protease intended target family, where the subfamily is matrix metalloproteinase.
The levels of cell surface (or secreted, indicated by the prefix "s") biomarker endpoints were measured by ELISA. Overt cytotoxicity to cells in confluent adherent cultures (all systems other than the BT system) was assessed by measuring total protein levels using sulforhodamine B (SRB) staining in parallel cultures at the time of biomarker measurements, indicated as SRB endpoints. For proliferation assays for adherent cell types, individual cell types are cultured at sub-confluence and relative cell numbers quantified by SRB staining at time points optimized for each system (48 h: 3C and CASM3C systems; 72 h: BT and HDF3CGF systems; 96 h: SAg system). SRB was performed by staining cells with 0.1% SRB after fixation with 10% TCA and reading wells at 560 nm.Viability and proliferation of PBMC (T cells) was quantified by Alamar Blue reduction for the SAg and BT systems. For PBMC viability (referred to as PBMC Cytotoxicity within the assay endpoint names), cells were plated (75,000/well in a 96-well plate) and then chemical samples added for 1 h before addition of activators, SEB and TSST-1 (20 ng/mL final concentration each). Cells were incubated for 90 h. Then, Alamar Blue (20 uL/well) (Invitrogen, Cat DAL1100) was added for 6 h, and the plates were read with a fluorescence microplate reader at 546/580 nm (excitation/emission). For PBMC proliferation, cells were plated and activated as above but incubated for only 16 h prior to addition of Alamar Blue. Plates were read after 6 h.
For the molecule `C=C(C)C(=O)OCCCCCCCCCCCC`, the result was inactive.

Consider `Oc1c(Cl)cc(Cl)c(Cl)c1Cl`, for which the AC50 was 4310 nM (active).

Consider `c1ccc2c(c1)[nH]c1ccccc12`, for which the result was inactive and the AC50 was 126 nM (active).

On to `CC(C)[N+](C)(CCOC(=O)C1c2ccccc2Oc2ccccc21)C(C)C`, for which the outcome was inactive.

For the molecule `CCCCCCOC(=O)CCCCC(=O)OCCCCCC`, the outcome was inactive.

As for `Oc1ccccc1Cc1ccccc1O`, the outcome was inactive.

Consider `COc1ccc(C(=O)/C(Br)=C\C(=O)O)cc1`, for which the outcome was inactive.

On to `CCCCCCCO`, for which the outcome was inactive.

As for `C=CC(=O)OCCCCCCCC(C)C`, the result was inactive.

Consider `C1CNCCN1`, for which the result was inactive.

For `CCNc1nc(NC(C)(C)C)nc(OC)n1`, the result was inactive.

With `C[N+](C)(C)CCCNS(=O)(=O)C(F)(F)C(F)(F)C(F)(F)C(F)(F)C(F)(F)C(F)(F)C(F)(F)C(F)(F)F`, the AC50 was 19600 nM (active) and the result was inactive.

Regarding `Cc1c(O)cccc1O`, the result was inactive.

With `CCc1cccc(C)c1N(C(=O)CS(=O)(=O)O)C(C)COC` (stereo not given), the result was inactive.

As to `Fc1ccc(Br)cc1`, the result was inactive.

For the molecule `C=CC(=O)OCCCCCCOC(=O)C=C`, the outcome was inactive.

Turning to `COC(OC)(C(=O)c1ccccc1)c1ccccc1`, the outcome was inactive.

Consider `CCCCCCCCCCCC(=O)N(C)CC(=O)O`, for which the AC50 was 8.01 µM (active) and 15.5 µM (active).

Take `CCCCCCCCCCCC(C)=O`: the AC50 is 16 nM (active).

Turning to `CCCCCCCCC(CO)CCCCCC` (stereo not given), the outcome was inactive.

As to `CC=C(C)C=CC=C(C)C`, the result was inactive.

On to `CC=C(C)C(C)=O`, for which the AC50 is 419 nM (active).

For the molecule `CC1(C)CC(O)CC(C)(C)N1[O]`, the result was inactive.

Consider `CC(c1cc(C(C)(C)C)cc(C(C)(C)C)c1O)c1cc(C(C)(C)C)cc(C(C)(C)C)c1O`, for which the result was inactive.

Consider `C=CC(=O)NC(C)(C)C`, for which the result was inactive.

Take `C=CCCCCCCCCC=O`: the outcome was inactive.

On to `Oc1ccc(/C=C/c2cc(O)cc(O)c2)cc1`, for which the result was inactive.

In the case of `COc1ccc(C(=O)c2ccccc2)c(O)c1`, the result was inactive.

Regarding `CC(C)c1cccc(C(C)C)c1N`, the result was inactive.

`O=C(Cl)c1c(Cl)c(Cl)c(C(=O)Cl)c(Cl)c1Cl`: the result was inactive.

As for `CC/C=C\CCOC(=O)c1ccccc1O`, the outcome was inactive.

Regarding `CC1=CC=C(C(C)C)CC1`, the outcome was inactive.

`Nc1ccc(C(=O)O)cc1`: the outcome was inactive.

`Clc1cc(Cl)c(Cl)c(Cl)c1Cl`: the result was inactive.

Regarding `Cc1ccc([N+](=O)[O-])cc1N`, the result was inactive.

For `CC/C=C\C/C=C\C/C=C\CCCCCCCC(=O)OC`, the AC50 is 33600 nM (active).

For the molecule `CCCCCC1=CCCC1=O`, the AC50 was 16 nM (active).

Take `O=C(Oc1ccccc1)c1ccccc1C(=O)Oc1ccccc1`: the outcome was inactive.

The term AC50 denotes the concentration at which the activity in the assay is half-maximal.

These data come from PubChem BioAssay (EPA / NIEHS).
